# From the supplement of paper PMC8975748
# Where a name gives a salt, the structure may show the parent alone.
# System: Saccharomyces cerevisiae BY4741 SeMeCo community
# Test: z-score of subpopulation abundance vs DMSO median, subpopulation auxotrophic for L; higher = larger share of this subpopulation than in DMSO controls
# Conditions: 10 µM; 24 h; SM minimal medium; subpopulation (auxotrophy): L
# Protocol: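 Fluorescent four-plasmid SeMeCo (self-establishing metabolically cooperating S. cerevisiae BY4741 community; plasmids pH-mRuby2, pL-mWasabi, pU-eCFP, pM-TagRFP657) was grown 24 h in minimal SM medium with each Selleck FDA-approved drug at 10 µM in 384-well plates. Cells were fixed and imaged by high-content confocal microscopy. For each auxotrophic subpopulation (and the prototroph), a z-score gives the deviation from the DMSO vehicle-control population median.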
row,SMILES,z-score of subpopulation abundance
1,Cc1cc(-n2c(=O)[nH]c(=O)n(C)c2=O)ccc1Oc1ccc(SC(F)(F)F)cc1 [Toltrazuril],-0.15
2,CN[C@@H]1[C@@H](O[C@H]2O[C@H](CO)[C@@H](N)[C@H](O)[C@H]2O)OC2C[C@@H](N)[C@@H](O[C@H]3[C@H](O)[C@@H](O)[C@H](N)C[C@@H]3N)OC2[C@@H]1O (stereo not given in full) [Apramycin Sulfate],-0.01
3,Cc1cccc(C)c1OCC(C)N (stereo not given) [Mexiletine HCl],-0.39
4,CCOc1cc(N)c(Cl)cc1C(=O)NCC1CN(Cc2ccc(F)cc2)CCO1 (stereo not given) [Mosapride Citrate],0.92
5,Fc1ccc(C(c2ccc(F)cc2)N2CCN(C/C=C/c3ccccc3)CC2)cc1 [Flunarizine 2HCl],2.04
6,CO[C@H]1O[C@@H]2O[C@@]3(C)CC[C@H]4[C@H](C)CC[C@@H]([C@H]1C)[C@@]24OO3 [Artemether],-0.43
7,CC1(C)S[C@@H]2[C@H](NC(=O)[C@H](N)c3ccccc3)C(=O)N2[C@H]1C(=O)OCOC(=O)[C@@H]1N2C(=O)C[C@H]2S(=O)(=O)C1(C)C [Sultamicillin Tosylate],-0.36
8,CCN(CC)CCNC(=O)c1cc(Cl)c(N)cc1OC [Metoclopramide HCl],-0.18
9,CCNC(=O)[C@@H]1CCCN1C(=O)[C@H](CCCNC(=N)N)NC(=O)[C@H](CC(C)C)NC(=O)[C@@H](CC(C)C)NC(=O)[C@H](Cc1ccc(O)cc1)NC(=O)[C@H](CO)NC(=O)[C@H](Cc1c[nH]c2ccccc12)NC(=O)[C@H](Cc1c[nH]cn1)NC(=O)[C@@H]1CCC(=O)N1 [Leuprolide Acetate],0.44
10,CN(C)c1ccc(O)c2c1C[C@H]1C[C@H]3[C@H](N(C)C)C(=O)C(C(N)=O)=C(O)[C@@]3(O)C(=O)C1=C2O [Minocycline HCl],-0.03
11,COc1ccc2cc3[n+](cc2c1OC)CCc1cc2c(cc1-3)OCO2 [Berberine chloride],0.44
12,Cc1ncc([N+](=O)[O-])n1CCOC(=O)c1ccccc1 [Metronidazole Benzoate],-0.6
13,Cc1c(-c2ccc(O)cc2)n(Cc2ccc(OCCN3CCCCCC3)cc2)c2ccc(O)cc12 [Bazedoxifene HCl],-0.9
14,CC1(C)S[C@@H]2[C@H](NC(=O)[C@H](C(=O)O)c3ccsc3)C(=O)N2[C@H]1C(=O)O [Ticarcillin sodium],2.72
15,CN1CCC(=C2c3ccccc3CCc3sccc32)CC1 [Pizotifen Malate],0.36
16,C[C@@H](NCCCc1cccc(C(F)(F)F)c1)c1cccc2ccccc12 [Cinacalcet HCl],2.8
17,CCCCCCCCCC(=O)NC1C(Oc2c3cc4cc2Oc2ccc(cc2Cl)C(OC2OC(CO)C(O)C(O)C2NC(C)=O)C2NC(=O)C(NC(=O)C4NC(=O)C4NC(=O)C(Cc5ccc(c(Cl)c5)O3)NC(=O)C(N)c3ccc(O)c(c3)Oc3cc(O)cc4c3)c3ccc(O)c(c3)-c3c(OC4OC(CO)C(O)C(O)C4O)cc(O)cc3C(C(=O)O)NC2=O)OC(CO)C(O)C1O (stereo not given) [Teicoplanin],-0.21
18,OC(CCCN1CCCCC1)(c1ccccc1)c1ccccc1 [Diphenidol HCl],-0.41
19,Nc1ccc(S(=O)(=O)Nc2nccs2)cc1 [Sulfathiazole],-0.12
20,CNCCC(Oc1ccc(C(F)(F)F)cc1)c1ccccc1 (stereo not given) [Fluoxetine HCl],-0.14

row,SMILES,z-score of subpopulation abundance
1,CCCCOc1cc(C(=O)NCCN(CC)CC)c2ccccc2n1 [Dibucaine HCl],-0.47
2,CN1CCN(C2=Nc3cc(Cl)ccc3Nc3ccccc32)CC1 [Clozapine],-0.41
3,Cc1c(OCC(F)(F)F)ccnc1C[S+]([O-])c1nc2ccccc2[nH]1 (stereo not given) [Lansoprazole],1.12
4,CCOC(=O)C1=C[C@@H](OC(CC)CC)[C@H](NC(C)=O)[C@@H](N)C1 [Oseltamivir Phosphate],0.45
5,OC(CCN1CCCCC1)(c1ccccc1)C1CCCCC1 (stereo not given) [Trihexyphenidyl hydrochloride],0.5
6,Cc1cc(NS(=O)(=O)c2ccc(N)cc2)no1 [Sulfamethoxazole sodium],-0.95
7,CC(C(=O)O)c1ccc2c(c1)CC(=O)c1ccccc1S2 (stereo not given) [Zaltoprofen],-0.47
8,O=C(Nc1ccc(Oc2ccc(Cl)cc2)c(Cl)c1)c1cc(I)cc(I)c1O [Rafoxanide],1.02
9,Cc1ncc([N+](=O)[O-])n1C [Dimetridazole],-1.34
10,CN(C)CCCN1c2ccccc2CCc2ccc(Cl)cc21 [Clomipramine HCl],-0.45
11,CN(C)C(=O)COC(=O)Cc1ccc(OC(=O)c2ccc(NC(=N)N)cc2)cc1 [Camostat Mesilate],0.34
12,NCC[C@H](O)C(=O)N[C@@H]1C[C@H](N)[C@@H](O[C@H]2O[C@H](CN)[C@@H](O)[C@H](O)[C@H]2O)[C@H](O)[C@H]1O[C@H]1O[C@H](CO)[C@@H](O)[C@H](N)[C@H]1O [Amikacin disulfate],0.46
13,Nc1nc2c(ncn2COCCO)c(=O)[nH]1 [Aciclovir],1.26
14,Fc1ccc([C@@H]2CCNC[C@H]2COc2ccc3c(c2)OCO3)cc1 [Paroxetine mesylate],0.03
15,NC[C@H]1O[C@H](O[C@H]2[C@H](O)[C@@H](O[C@H]3O[C@H](CO)[C@@H](O)[C@H](N)[C@H]3O)[C@H](N)C[C@@H]2N)[C@H](O)[C@@H](O)[C@@H]1O [Kanamycin sulfate],1.91
16,C[C@H]1COc2c(C3(N)CC3)c(F)cc3c(=O)c(C(=O)O)cn1c23 [Pazufloxacin mesylate],0.31
17,C[C@@H]1O[C@@H]1P(=O)(O)O [Fosfomycin Disodium],0.72
18,CN[C@H](CC(C)C)C(=O)N[C@H]1C(=O)N[C@@H](CC(N)=O)C(=O)N[C@H]2C(=O)N[C@H]3C(=O)N[C@H](C(=O)N[C@H](C(=O)O)c4cc(O)cc(O)c4-c4cc3ccc4O)[C@H](O)c3ccc(c(Cl)c3)Oc3cc2cc(c3O[C@@H]2O[C@H](CO)[C@@H](O)[C@H](O)[C@H]2O[C@H]2C[C@](C)(N)[C@H](O)[C@H](C)O2)Oc2ccc(cc2Cl)[C@H]1O [Vancomycin HCl],-0.67
19,Cc1ncc([N+](=O)[O-])n1CC(O)CCl (stereo not given) [Ornidazole],0
20,NC(=O)C(c1ccccc1)(c1ccccc1)[C@@H]1CCN(CCc2ccc3c(c2)CCO3)C1 [Darifenacin HBr],-0.21
